Screening results as filed in PubChem.
Only some compounds are listed: those with a hit (about 2.2% of all), similar ones and a draw of the others.
PAX8 inh HTS – lowers PAX8-driven luciferase in RMG-I cells | AID 652154 | RMG-I TPO-luciferase reporter, SteadyGlo, 24 h | 360,000 compounds, 1.2% hits | inhibition, % at 12.6 µM;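 active means mean replicate inhibition at least 60% with every replicate also reaching 60%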;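 further: luciferase light reporting Pax8 driven TPO promoter activity; plate controls were median of neutral control wells for no effect and mitoxantrone controls for full effect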
MITF TRPM1 inh – reduces MITF-dependent TRPM1 promoter luciferase signal | SK-MEL-5 TRPM1 promoter luciferase, 24 h | inhibition, % at 12.5 µM | 330,000 compounds, 0.83% hits | AID 488899;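 active means mean inhibition across replicates of 60% or more, whatever share of single replicates reaches that level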
EBV LMP1 NFkB – inhibitors of Epstein-Barr LMP1-induced NF-kappaB reporter; LMP1-induced NF-kappaB luciferase reporter cells, luminescence; inhibition, % at 12.5 µM; 350,000 compounds, 0.69% hits; AID 504558; in the data active means inhibition above about 41%;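 further: 0% = neutral control wells and 100% = reference inhibitor control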
PGC1a acetyl inh – modulators of PGC1a acetylation; U2OS PGC1a acetylation, AlphaScreen anti-acetyl-lysine; with virally co-expressed GCN5 acetyltransferase; inhibition, % at 15.6 µM; 350,000 compounds, 0.17% hits; AID 651687;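 active means every replicate shows inhibition of at least 40%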;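 further: 0% = neutral control wells and 100% = positive control wells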
EWS-Fli inh – blocks EWS/Fli oncoprotein-driven transcription; A673 NR0B1-luciferase reporter, viability-normalised; inhibition, % at 12.6 µM; 350,000 compounds, 0.67% hits; AID 651661;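 active means mean inhibition of at least 50% after viability correction, with every replicate also passing that limit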;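 further: firefly luciferase signal divided by Alamar Blue viability fluorescence both relative to DMSO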
LGR2 inh – Drosophila LGR2 receptor signaling inhibition; HEK293 LGR2, CRE-luciferase, bursicon-stimulated, 4 h; inhibition, % at 9.99 µM; 380,000 compounds, 0.35% hits; AID 720647;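 active means drop in luminescence signal, shown as inhibition above about 50% in the replicate tests, limit read from the data, passing the limit was not always enough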;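 further: agonist challenge used bursicon conditioned medium at about half maximal strength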
DNA binder FP – small molecule DNA binding by fluorescence polarization; 640 compounds, 2% hits; salmon sperm DNA acridine orange fluorescence polarization; AC35, µM (highest dose often 68 µM), without a hit: at the top dose activity change, negative = DNA binding; shares compounds with EWS-Fli inh;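 active means fitted curve reaches a 35% signal fall AC35 below twice the sample's top valid tested dose, actives reach about 48 µM in these data; inactive means the rest, including activity in the rising direction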;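 further: lower polarization ratio signals compound binding to DNA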
Active calls of the source: *; / = not tested or not shown; ! = not active in a repeat.

SMILES	PAX8 inh HTS	MITF TRPM1 inh	EBV LMP1 NFkB	PGC1a acetyl inh	EWS-Fli inh	LGR2 inh	others
CCCCCCCCCCCCCCCCn1cc[n+](C)c1	99*	70*	5	/	73*	/	DNA binder FP=-17%
Cc1ccc2nc(-c3ccc4c(c3)NC(=O)CO4)cn2c1	-67	-57	1	-3	-117	-20
C[C@H](CO)N1C[C@H](C)[C@H](CN(C)Cc2ccccc2)Oc2ccc(NC(=O)CCCCCC(=O)Nc3ccccc3N)cc2CC1=O	11	/	/	0	56*	14	DNA binder FP=-9%
N#Cc1cnn(-c2ccccc2)c1NC(=O)CN1CCOCC1	-4	/	/	16	7	-4
C[C@H]1CN([C@@H](C)CO)S(=O)(=O)c2ccc(C#CC3CCCC3)cc2O[C@@H]1CN(C)S(C)(=O)=O	/	/	/	-14	5	6
CCCNC(=O)N(C)C[C@@H]1Oc2ncc(Br)cc2C(=O)N([C@@H](C)CO)C[C@@H]1C	29	/	/	5	9	-16
C[C@H]1CN([C@@H](C)CO)C(=O)c2cccc(NS(C)(=O)=O)c2O[C@@H]1CN(C)C(=O)Nc1cccc2ccccc12	7	/	/	0	/	-13
Cc1ccc(NC(=O)c2cc(-c3ccccc3)nn2-c2ccccc2)cc1	11	-1	-4	-2	-1	0
Cc1c(Cl)cnc(NC(=O)COC(=O)c2ccc3ncsc3c2)c1Cl	22	27	13	8	62*	8	DNA binder FP=-12%
Cc1nc2ncccn2c1-c1csc(Nc2ccc(O)cc2)n1	-20	6	18	-7	58*	0	DNA binder FP=9%
CCOc1ccc(-c2cn3ccccc3n2)cc1	-14	19	33	/	48	74*
C[C@@H]1CN([C@@H](C)CO)C(=O)c2cc(NS(=O)(=O)c3ccc(F)cc3)ccc2O[C@@H]1CN(C)Cc1ccc(C(=O)Nc2ccccc2N)cc1	10	/	/	5	54*	6	DNA binder FP=-7%
CC(C)NC(=O)N(C)C[C@@H]1Oc2cc(C#Cc3ccc(F)cc3)ccc2S(=O)(=O)N([C@H](C)CO)C[C@H]1C	/	/	/	1	56*	18	DNA binder FP=-9%
COCC(=O)N1[C@H](C#N)[C@H](c2ccccc2C2=CCCCC2)[C@H]1CO	/	/	/	3	-3	11
C[C@@H]1CN([C@H](C)CO)C(=O)c2cc(C#CCC3CCCC3)cnc2O[C@@H]1CN(C)C(=O)CN(C)C	9	/	/	-1	2	6
N=c1n(CC(=O)c2ccc([N+](=O)[O-])cc2)c2ccccc2n1Cc1ccccc1	4	85*	-38	/	/	-6
CCOC(=O)c1sc(NC(=O)c2cc3ccccc3o2)nc1C	-1	41	2	-1	87*	-69
Cc1occc1-c1n[nH]c(=S)n1C	6	4	-12	5	75*	/	DNA binder FP=-7%
C[C@H]1CN([C@@H](C)CO)C(=O)Cc2cc(NC(=O)CCCCCC(=O)Nc3ccccc3N)ccc2O[C@H]1CN(C)Cc1ccc(C(F)(F)F)cc1	36	/	/	1	56*	-14	DNA binder FP=-8%
C[C@H]1CN([C@@H](C)CO)C(=O)Cc2cc(NC(=O)CCCCCC(=O)Nc3ccccc3N)ccc2O[C@H]1CN(C)Cc1ccc(Oc2ccccc2)cc1	17	/	/	-6	60*	-1	DNA binder FP=-6%
COc1ccc(OCCCN2CCC(C(O)(c3ccccc3)c3ccccc3)CC2)cc1	-115	/	/	/	19	-6
COc1ccc(OC)c(/C=C/c2ccnc3ccccc23)c1	33	5	7	-22	70*	-3	DNA binder FP=-14%
O=C(O)c1cc2c(s1)-c1ccccc1CC2	4	-3	10	/	/	5
COc1ccc(S(=O)(=O)N[C@@H]2CC[C@H](CC(=O)NCc3ccccc3F)O[C@@H]2CO)cc1	-5	/	/	-6	8	-16
C[n+]1c2cc(N)ccc2cc2ccc(N)cc21	66*!	64*	72*!	21	62*	0
SMILES	PAX8 inh HTS	MITF TRPM1 inh	EBV LMP1 NFkB	PGC1a acetyl inh	EWS-Fli inh	LGR2 inh	others
C[C@H]1CCCCO[C@H](CN(C)Cc2ccc(Cl)c(Cl)c2)[C@@H](C)CN([C@@H](C)CO)C(=O)c2cc(NS(=O)(=O)c3ccccc3)ccc2O1	5	/	/	-2	15	-4
O=C(NCC[C@@H]1CC[C@@H](NC(=O)C2CCCCC2)[C@H](CO)O1)Nc1ccc(Cl)cc1	-56	/	/	-18	-39	-26
C/C=C/c1cnc2c(c1)C(=O)N([C@@H](C)CO)C[C@@H](C)[C@H](CN(C)C(=O)NC1CCCCC1)O2	5	/	/	-6	-14	0
C[C@H](CO)N1C[C@H](C)[C@H](CN(C)Cc2ccc(Cl)c(Cl)c2)Oc2c(NC(=O)c3ccncc3)cccc2C1=O	4	/	/	-6	-4	-13
S=C(NCCN1CCOCC1)Nc1ccccc1Cl	9	0	-3	/	83*	2	DNA binder FP=0%
CC(C)CC(NC(=O)c1cccs1)c1nnc(SCc2ccc(Cl)c(Cl)c2)n1C (centres undefined)	14	0	7	-2	76*	10	DNA binder FP=-21%
OCC1CCCN(C(=S)Nc2ccc(Nc3ccccc3)cc2)C1 (centres undefined)	-76	-46	-15	-8	-73	-147
Cc1ccc(-c2ccc3c(c2)O[C@@H](CN(C)C(=O)Nc2ccc(F)cc2)[C@H](C)CN([C@@H](C)CO)S3(=O)=O)cc1	/	/	/	-1	54*	1	DNA binder FP=-10%
C(=N\Nc1nc2ccccc2s1)/c1ccccn1	88*	/	/	/	80*	104*	DNA binder FP=-6%
C=C1C(=O)OC2C1CCC(C)C1C=CC(=O)C12C (centres undefined)	75*	69*	-82	/	56*	0	DNA binder FP=7%
O=C(NCc1ccncc1)C1Cc2c(-c3ccc4c(c3)OCO4)ccnc2O1 (centres undefined)	12	/	/	/	5	2
COc1ccc2c3c([nH]c2c1)[C@H](CO)N(C(=O)c1cnccn1)CC31CCN(C(=O)c2cnccn2)CC1	/	/	/	-1	1	-3
CN(C)CC/C=C1\c2ccccc2Sc2ccc(Cl)cc21	-8	0	-6	-23	4	18
Cn1c(N)c(C(=O)COC(=O)c2ccccc2C(=O)c2ccc(Cl)c([N+](=O)[O-])c2)c(=O)n(C)c1=O	/	92*	2	/	/	/
C[C@H](CO)N1C[C@H](C)[C@@H](CN(C)C(=O)NC2CCCCC2)Oc2ccc(NC(=O)C3CC3)cc2CC1=O	/	/	/	10	-2	1
COc1cccc2c1C(=O)c1c(O)c3c(c(O)c1C2=O)CC(O)(C(=O)CO)CC3OC1CC(N(C)C)C(O)C(C)O1 (centres undefined)	112*	69*	87*	33	64*	/
COCC(=O)Nc1ccc2c(c1)OC[C@@H](C)N(Cc1cc(F)ccc1F)C[C@H](C)[C@H](OC)CN(C)C2=O	-2	/	/	5	-4	6
